Laboratory results taken from PubChem BioAssay (EPA / NIEHS).
Activity calls are given as the source filed them. How the source made its calls: active means hit-call score of the fitted dose curve at least 0.9, where 1 is the maximum; inactive means score below 0.9.

assay: CEETOX_H295R_MTT_cell_viability: Viability Assessment in the CeeTox HT-H295R MTT Assay (AID 2283718);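 on AC50: curve fitted both ways so AC50 may mark viability loss or gain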
How it was run: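 Human H295R adrenal cells, prestimulated 48 h with 10 uM forskolin, were exposed 48 h to chemicals in 0.1% DMSO. Viability was measured in the same wells by MTT (0.5 mg/ml, 4 h, 37 C), absorbance 570/650 nm, as percent of controls.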

Question: Which AC50 does the source give for `c1cc[c]([Sb]([c]2ccccc2)[c]2ccccc2)cc1` here?
Answer: The AC50 was 37.6 µM (active).

Question: Which outcome does the source give for `O=[N+]([O-])c1ccc(Nc2ccccc2)cc1` here?
Answer: Its outcome is “inactive”.

Question: Which AC50 does the source give for `Oc1c(Br)cc(Br)cc1Br` here?
Answer: Its AC50 is 93.6 µM (active).

Question: For `CCC[CH2][Sn]([Cl])([Cl])[CH2]CCC`, which outcome is on record?
Answer: The outcome was “inactive”.

Question: With `Cc1cc(Cl)ccc1N` as the compound, how does the outcome read?
Answer: Its outcome is “inactive”.

Question: With `OC(Cc1ccccc1Cl)(Cn1[nH]cnc1=S)C1(Cl)CC1` (stereo unspecified) as the compound, how does the outcome read?
Answer: Its outcome is “inactive”.

Question: Which outcome does the source give for `O=S1OC[C@@H]2[C@H](CO1)[C@]1(Cl)C(Cl)=C(Cl)[C@@]2(Cl)C1(Cl)Cl` (stereo partly specified) here?
Answer: Its outcome is “inactive”.

Question: For `CCCSP(=S)(OCC)Oc1ccc(SC)cc1` (stereo unspecified), which outcome is on record?
Answer: The outcome was “inactive”.

Question: With `Oc1cccc(-c2ccccc2)c1` as the compound, how does the outcome read?
Answer: The outcome was “inactive”.

Question: For `Cc1ccccc1OP(=O)(Oc1ccccc1C)Oc1ccccc1C`, which outcome is on record?
Answer: The outcome was “inactive”.

Question: For `COC(=O)Nc1cccc(OC(=O)Nc2cccc(C)c2)c1`, which outcome is on record?
Answer: The outcome was “inactive”.

Question: With `CCOCn1c(-c2ccc(Cl)cc2)c(C#N)c(Br)c1C(F)(F)F` as the compound, how does the AC50 read?
Answer: Its AC50 is 3.79 µM (active).

Question: Which outcome does the source give for `CC(C)(C)c1cc([N+](=O)[O-])cc(C(C)(C)C)c1O` here?
Answer: The outcome was “inactive”.

Question: Which outcome does the source give for `CCOP(=O)(OCC)OC(=CCl)c1ccc(Cl)cc1Cl` here?
Answer: Its outcome is “inactive”.

Question: With `CC(C)=CC1C(C(=O)OCc2cccc(Oc3ccccc3)c2)C1(C)C` (stereo unspecified) as the compound, how does the AC50 read?
Answer: The AC50 was 9.92 µM (active).

Question: Which outcome does the source give for `Cc1cc(Cl)ccc1O` here?
Answer: Its outcome is “inactive”.

Question: Which AC50 does the source give for `OC[P+](CO)(CO)CO` here?
Answer: Its AC50 is 2.83 µM (active).

Question: With `Cc1cc(C(C)(C)c2ccc(O)c(C)c2)ccc1O` as the compound, how does the outcome read?
Answer: The outcome was “inactive”.

Question: Which outcome does the source give for `CCOP(=S)(OCC)O/N=C(\C#N)c1ccccc1` here?
Answer: Its outcome is “inactive”.

Question: For `CCCCCCCCCCCCN(C)C`, which outcome is on record?
Answer: Its outcome is “inactive”.

Question: For `C[C@]12CC[C@@H](O)C[C@@H]1CC[C@@H]1[C@@H]2CC[C@]2(C)C(=O)CC[C@@H]12`, which outcome is on record?
Answer: The outcome was “inactive”.
